Results reported in PubChem BioAssay (NCI).
This is part of a sample that, as a whole, favours compounds with a hit. Of some 79,000 tested, about 15% had one in any assay. The source made the active and inactive calls. Rule as the data show it: active = growth inhibition above about 70%; inactive = the rest.

Test: NCI Yeast Anticancer Drug Screen. Data for the mgt1 strain (AID 153)
Conditions: S. cerevisiae mgt1 mutant growth inhibition; at 100.0 µM; stronger effect = higher value
Summary of the method: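 Yeast mgt1 strain (DNA repair/cell-cycle alteration panel) exposed to compounds; growth inhibition measured relative to vehicle-treated controls.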

Compound	growth inhibition
S=C(S)NN1CCOCC1	18% (inactive)
COc1cc2c3c(cccc3c1)C(=O)N(CCN(C)C)C2=O	-7% (inactive)
COC(=O)C1=C(C)NC(C)=C(C(=O)OCCCN2CCC(c3ccccc3)(c3ccccc3)CC2)C1c1cccc([N+](=O)[O-])c1 (stereo not given)	93% (active)
c1ccc2c(c1)Oc1cccc3cccc-2c13	27% (inactive)
CN(C)CCOc1ccc2c(c1)C/C(=C/c1ncc([N+](=O)[O-])n1C)C2=O	62% (inactive)
Cc1ccc(CCC2=CCCc3c2ccc2ccccc32)cc1	-39% (inactive)
CNC(=O)OCc1c(COC(=O)NC)c(-c2ccc(Cl)c(Cl)c2)n2c1CCC2	98% (active)
Clc1ccccc1C1OC1c1ccccc1Cl (stereo not given)	-27% (inactive)
O=[N+]([O-])c1cc(CCl)ccc1CCl	97% (active)
O=C1C=CC(=O)c2c(O)c(Nc3ccc(OC(F)(F)F)cc3)c(Cl)c(O)c21	94% (active)
S=c1[nH]nc(Nc2ccc(Cl)cc2)s1	19% (inactive)
Cn1ccnc1Oc1ccc(Cl)cc1	98% (active)
BrCc1cccc2ccc3cccc(CBr)c3c12	3% (inactive)
O=C1c2ccccc2-c2nc3ccccc3nc21	61% (inactive)
CCCCCCCCCCCCCCCCCCNC	96% (active)
Oc1ccc(NCn2c(=S)sc3ccccc32)cc1	98% (active)
O=C1C2CC[C@@H]3C(=O)C(Cl)(Cl)[C@@H]3CCC2C1(Cl)Cl (stereo not given in full)	4% (inactive)
CC[n+]1ccc2c(C)c3[nH]c4ccc(O)cc4c3c(C)c2c1	14% (inactive)
Cc1ccc(-n2cc(-c3ccc(Cl)cc3)c(C#N)c2N)cc1	-3% (inactive)
CC(=O)[O][Bi]([c]1ccccc1)[c]1ccccc1	95% (active)

Compound	growth inhibition
CC1=C(SCCO)C(=O)c2ccccc2C1=O	6% (inactive)
C/C(=N\O)C1CC2C=C(C#N)C1N(Cc1ccccc1)C2 (stereo not given)	-1% (inactive)
CC(Br)C(=O)c1ccc2cc(Br)c3ccccc3c2c1 (stereo not given)	5% (inactive)
Nc1nc(-c2cccnc2)cc(-c2cc(-c3cccnc3)nc(N)n2)n1	3% (inactive)
CC(C)=CC(=O)O[C@@H]1CC(C)(C)CC2C3=CCC4[C@]56CC[C@](O)(OC5)C(C)(C)C6CC[C@@]4(C)C3(C)CC[C@]21C(=O)O (stereo not given in full)	91% (active)
CCC(C)COC(=O)c1ccc(N=Cc2ccc(C=Nc3ccc(C(=O)OCC(C)CC)cc3)cc2)cc1 (stereo not given)	6% (inactive)
Oc1cccc2c(Cl)ccnc12	98% (active)
O=C(O)c1cccc(-c2c3ccc(=O)cc-3oc3cc(O)ccc23)c1	97% (active)
CN(CCc1ccccn1)c1ccc2c(c1)Cc1ccccc1-2	19% (inactive)
Cc1cc(S(=O)(=O)/N=C(/NN)NNc2cccc(C(F)(F)F)n2)c(S)cc1Cl	18% (inactive)
O=C1C2C(C(=O)N1c1ccc(OCc3ccccc3)cc1)C1c3ccccc3C2C2CCCCN21 (stereo not given)	95% (active)
Nc1ccccc1CC(O)C(=O)O (stereo not given)	95% (active)
O=C(O)C1CCCCC1c1c2ccc(=O)c(O)c-2oc2c(O)c(O)ccc12 (stereo not given)	86% (active)
Cc1ccc2ccc(O)cc2c1	50% (inactive)
O=C1C(=O)c2ccccc2C=C1[N+](=O)[O-]	58% (inactive)
COC(=O)c1ccc(NCC2=CC(=O)C=CC2=O)cc1O	91% (active)
C(CCSC1=NCCN1)CSC1=NCCN1 (tested in a mixture with another compound)	98% (active)
N#Cc1c(N)[nH]c2ccc(Sc3ccccc3)cc12	97% (active)
CCNc1nnc(CSc2nc(-c3ccccc3)c(-c3ccccc3)[nH]2)s1	73% (active)
CC[C@@]1(O)C(=O)OCc2c1cc1n(c2=O)Cc2cc3c(N)cccc3nc2-1	5% (inactive)
